Measured values as given in PubChem BioAssay.
For part of these data: Results with a measured potency or affinity are listed apart. Calls of active or inactive are those of the source.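 The calls were made as follows, unless noted: active = primary screen active and over 50% activation in each of two duplicate runs; inactive = the rest.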

Legend:
[1] = tested on: TRPC4 beta (transient receptor potential cation channel C4), mouse; test: activators of mouse TRPC4 channel, confirmation, cell-based, Fluo4 calcium, HEK293 TRPC4beta/mu-opioid, duplicates, 10 µM (AID 2426;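 active = fluorescence ratio normalized to control raised more than 50% in primary screen plus both repeat runs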); conditions: Fluo4 calcium fluorescence, at 10 µM; stronger effect = higher value
[2] = tested on: transient receptor potential cation channel C4 beta (TRPC4), mouse; test: activators of mouse TRPC4 channel, confirmation, cell-based, second round, Fluo4, HEK293 TRPC4beta/mu-opioid, 1 µM (AID 2461); conditions: Fluo4 calcium fluorescence, at 1 µM; stronger effect = higher value
[3] = tested on: TRPC4 (transient receptor potential cation channel C4 beta), mouse; test: positive allosteric modulators of mouse TRPC4, confirmation, cell-based, second round, Fluo-4, HEK293 TRPC4beta/mu-opioid, 1 µM (AID 2554;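 active = primary screen hit whose fluorescence ratio, in both repeats, exceeds the weak agonist control mean by 3 SD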); conditions: DAMGO EC20, Fluo-4 calcium flux, at 1 µM; stronger effect = higher value
[4] = tested on: TRPC4 beta (transient receptor potential cation channel C4), mouse; test: positive allosteric modulators of mouse TRPC4, confirmation, cell-based, Fluo-4, HEK293 TRPC4beta/mu-opioid (AID 2555;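 active = primary screen hit whose calcium fluorescence ratio, in both repeats, exceeds the weak agonist control mean by 3 SD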); conditions: DAMGO EC20, Fluo-4 calcium flux, at 10 µM; stronger effect = higher value
[5] = target: Short transient receptor potential channel 4 (Mus musculus) (UniProt Q9QUQ5); test: inhibitors of mouse TRPC4 channel, confirmation, cell-based, Fluo4, HEK293 TRPC4beta/mu-opioid (AID 2636;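 active = calcium signal cut by more than 3 SD below the full-agonist control yet still positive, in both repeats and the earlier primary screen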); conditions: DAMGO, Fluo4 calcium flux, at 10 µM; stronger effect = higher value
[6] = target: Short transient receptor potential channel 4 (Mus musculus) (UniProt Q9QUQ5); test: inhibitors of mouse TRPC4 channel, confirmation, cell-based, second round, Fluo4, HEK293 TRPC4beta/mu-opioid, 1 µM (AID 2637;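 active = calcium signal ratio cut to more than 3 SD under the fully stimulated control mean yet still positive, in both repeats and the primary screen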;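 as to inhibition: percent of integrated ratio relative to wells lacking test compound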); conditions: Fluo4 calcium flux, DAMGO, at 1 µM; stronger effect = higher value
[7] = target: Short transient receptor potential channel 4 (Mus musculus) (UniProt Q9QUQ5); test: mouse TRPC4 channel activators, dose response, cell-based, HEK293 TRPC4/mu-opioid, Fluo-4 calcium (AID 434937;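 active = primary screen activator hit with a dose response curve and TRPC4 channel activation at any tested dose; inactive = no activation, no dose response, or not a primary hit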)
[8] = target: Short transient receptor potential channel 4 (Mus musculus) (UniProt Q9QUQ5); test: TRPC4 positive allosteric modulators, dose response, cell-based, HEK293 TRPC4/mu-opioid, Fluo-4 calcium, EC20 DAMGO (AID 434941;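 active = earlier screen potentiator hit that boosts the TRPC4 ion channel at some dose, with a dose response; inactive = no potentiation, no dose response, or not a prior hit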;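 also: calcium entry triggered by an EC20 dose of DAMGO at the co-expressed mu-opioid receptor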)
[9] = target: Short transient receptor potential channel 6 (Mus musculus) (UniProt Q61143); test: inhibition of mouse TRPC6 channel, confirmation, selectivity assay for TRPC4 inhibitor project, cell-based, HEK293, membrane potential dye, duplicate (AID 434948;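 active = active in primary screen and both duplicates, each dropping signal beyond three positive-control SD with fluorescence still positive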); conditions: HEK293 TRPC6, membrane potential dye fluorescence, at 10 µM, stimulated with maximal-effect acetylcholine; stronger effect = higher value
[10] = target: Short transient receptor potential channel 6 (Mus musculus) (UniProt Q61143); test: activation of mouse TRPC6 channel, confirmation, selectivity assay for TRPC4 activator project, cell-based, HEK293, membrane potential dye, duplicate (AID 434950;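 active = membrane potential signal rise above negative control mean plus 3 SD in both duplicates, also active in the earlier TRPC4 screen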); conditions: HEK293 TRPC6, membrane potential fluorescence, at 10 µM; stronger effect = higher value
[11] = target: Short transient receptor potential channel 6 (Mus musculus) (UniProt Q61143); test: TRPC6 potentiation by TRPC4 potentiator hits, confirmation, selectivity assay for TRPC4 potentiator project, HEK293 cells, membrane potential dye, duplicate (AID 434952;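 active = compound raising the membrane signal above positive-control mean plus 3 SD in both repeats, and a primary screen hit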); conditions: HEK293 TRPC6, membrane potential dye fluorescence, at 10 µM, maximal acetylcholine added after compound; stronger effect = higher value
[12] = target: Short transient receptor potential channel 4 (Mus musculus) (UniProt Q9QUQ5); test: calcium flux activators in TRPC4/5HT1a cells, counter-screen for TRPC4 activator project, cell-based, second counter screen, HEK293 TRPC4/5HT1a, Fluo-4 (AID 434977;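 active = calcium signal rise above buffer-control mean plus 5 SD in both duplicates, and also a hit in the primary screen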); conditions: Fluo-4 calcium flux, at 10 µM; stronger effect = higher value
[13] = calcium flux inhibitors in TRPC4/5HT1a cells, confirmation, counter-screen for TRPC4 inhibitor project, cell-based, second counter screen, HEK293 TRPC4/5HT1a, Fluo-4 (AID 434978;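 active = primary screen active whose calcium signal fell more than 3 SD beyond the full-serotonin control mean in both duplicate plates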;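 as to outcome: serotonin given first at submaximal then at maximal dose after compound preincubation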); conditions: Fluo-4 calcium flux, at 10 µM, serotonin added to trigger calcium flux; stronger effect = higher value
[14] = tested on: TRPC4 (mouse), co-expressed with 5HT1a in HEK293; test: calcium flux potentiators in TRPC4/5HT1a cells, confirmation, counter-screen for TRPC4 potentiator project, cell-based, second counter screen, HEK293 TRPC4/5HT1a, Fluo-4 (AID 434979;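 active = signal rise over 3 SD above mean of control wells given weak agonist, in both repeats and first screen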); conditions: Fluo-4 calcium flux, at 10 µM, serotonin added at its EC20 dose; stronger effect = higher value
[15] = calcium flux activation in mu-opioid HEK293 cells, confirmation, counter-screen for TRPC4 activator project, cell-based, HEK293 mu-opioid receptor line (AID 449723;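 active = hit in primary screen, with calcium signal over 5 SD above buffer well mean in both duplicates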;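 also: counter screen cells carry the mu-opioid receptor alone and lack TRPC4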); conditions: Fluo-4 calcium fluorescence, at 10 µM; stronger effect = higher value
[16] = calcium flux enhancement in mu-opioid HEK293 cells, confirmation, counter-screen for TRPC4 allosteric potentiator project, cell-based, HEK293 mu-opioid receptor line (AID 449724;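 active = calcium signal rise more than 3 SD above the low-dose agonist control mean, in both duplicate plates and the primary screen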); conditions: Fluo-4 calcium flux, at 10 µM, compound added before EC20 DAMGO stimulus; stronger effect = higher value

Sequence of Short transient receptor potential channel 6 (Mus musculus) (Q61143 whole entry, looked up): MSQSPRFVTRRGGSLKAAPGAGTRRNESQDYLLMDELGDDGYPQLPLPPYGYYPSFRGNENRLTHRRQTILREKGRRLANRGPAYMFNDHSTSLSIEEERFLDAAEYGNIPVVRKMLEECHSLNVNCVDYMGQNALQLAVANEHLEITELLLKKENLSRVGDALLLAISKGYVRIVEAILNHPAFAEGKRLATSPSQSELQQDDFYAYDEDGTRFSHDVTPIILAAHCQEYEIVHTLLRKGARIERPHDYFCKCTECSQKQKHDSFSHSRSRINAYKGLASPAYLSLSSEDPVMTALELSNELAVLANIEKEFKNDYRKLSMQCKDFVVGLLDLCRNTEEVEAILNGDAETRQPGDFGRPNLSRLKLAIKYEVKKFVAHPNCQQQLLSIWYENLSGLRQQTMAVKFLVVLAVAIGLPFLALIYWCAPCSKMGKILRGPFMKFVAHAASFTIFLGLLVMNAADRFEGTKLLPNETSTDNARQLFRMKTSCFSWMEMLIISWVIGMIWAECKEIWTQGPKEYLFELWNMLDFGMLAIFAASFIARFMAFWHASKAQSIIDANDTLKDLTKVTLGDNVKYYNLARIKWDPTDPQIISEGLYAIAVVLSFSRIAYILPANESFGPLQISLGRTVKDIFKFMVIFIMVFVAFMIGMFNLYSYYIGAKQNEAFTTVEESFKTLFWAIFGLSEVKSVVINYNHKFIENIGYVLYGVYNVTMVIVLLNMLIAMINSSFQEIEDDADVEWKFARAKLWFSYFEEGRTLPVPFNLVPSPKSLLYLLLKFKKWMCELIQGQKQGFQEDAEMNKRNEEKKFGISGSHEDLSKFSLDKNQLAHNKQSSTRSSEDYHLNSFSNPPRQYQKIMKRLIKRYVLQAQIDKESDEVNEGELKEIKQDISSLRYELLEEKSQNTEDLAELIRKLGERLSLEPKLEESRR
Sequence of Short transient receptor potential channel 4 (Mus musculus) (Q9QUQ5 whole entry, looked up): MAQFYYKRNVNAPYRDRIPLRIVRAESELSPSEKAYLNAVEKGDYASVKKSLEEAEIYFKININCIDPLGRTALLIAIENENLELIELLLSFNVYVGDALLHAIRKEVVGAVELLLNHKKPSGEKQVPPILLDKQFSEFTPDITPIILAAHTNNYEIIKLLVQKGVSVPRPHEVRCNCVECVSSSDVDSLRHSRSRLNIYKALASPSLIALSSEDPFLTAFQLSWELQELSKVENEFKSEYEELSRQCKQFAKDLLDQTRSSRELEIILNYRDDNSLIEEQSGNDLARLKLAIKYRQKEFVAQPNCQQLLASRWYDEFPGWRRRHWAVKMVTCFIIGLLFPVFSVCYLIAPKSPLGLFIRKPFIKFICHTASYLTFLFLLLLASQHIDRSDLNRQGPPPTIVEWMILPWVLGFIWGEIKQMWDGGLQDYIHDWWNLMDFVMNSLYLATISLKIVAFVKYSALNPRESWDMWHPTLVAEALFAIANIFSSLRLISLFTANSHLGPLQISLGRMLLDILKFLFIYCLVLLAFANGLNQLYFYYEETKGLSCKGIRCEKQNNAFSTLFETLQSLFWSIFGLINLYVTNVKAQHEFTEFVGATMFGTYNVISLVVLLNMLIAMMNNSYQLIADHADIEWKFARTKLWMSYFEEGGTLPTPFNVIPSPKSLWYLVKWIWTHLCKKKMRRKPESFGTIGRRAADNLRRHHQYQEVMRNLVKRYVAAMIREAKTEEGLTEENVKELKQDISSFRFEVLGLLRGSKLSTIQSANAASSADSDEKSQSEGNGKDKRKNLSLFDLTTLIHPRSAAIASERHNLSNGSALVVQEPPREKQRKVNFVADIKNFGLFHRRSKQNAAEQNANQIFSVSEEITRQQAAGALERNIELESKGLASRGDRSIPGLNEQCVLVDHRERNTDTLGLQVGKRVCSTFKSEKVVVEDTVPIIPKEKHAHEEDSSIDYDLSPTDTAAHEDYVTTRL

SMILES	outcome [1]	outcome [2]	outcome [3]	outcome [4]	inhibition [5]	outcome [6]	outcome [7]	outcome [8]	outcome [9]	outcome [10]	outcome [11]	outcome [12]	outcome [13]	outcome [14]	outcome [15]	outcome [16]	inhibition [13]	inhibition [6]	inhibition [9]	outcome [5]
O=S(=O)(c1ccccc1)N1CCN(C/C=C/c2ccccc2)CC1	inactive	inactive	inactive	inactive	93% (active)	inactive	inactive	inactive	inactive	inactive	inactive	inactive	inactive	inactive	inactive	inactive				
Cc1cccc(-c2nnc(SCc3nc4ccccc4[nH]3)n2Cc2ccco2)c1	inactive	inactive	inactive	inactive	90% (active)	inactive	inactive	inactive	inactive	inactive	inactive	inactive		inactive	inactive	inactive	26.7% (active)			
Cn1nnnc1SCCNCc1ccccc1OCc1ccc(Cl)cc1	inactive	inactive	inactive	inactive	88% (active)		inactive	inactive	inactive	inactive	inactive	inactive		inactive	inactive	inactive	23.5% (active)	45% (active)		
CCCN(c1nc(C)cc(OC)n1)S(=O)(=O)c1ccccc1	inactive	inactive	inactive	inactive	59% (active)	inactive	inactive	inactive	inactive	inactive	inactive	inactive		inactive	inactive	inactive	25.2% (active)			
c1ccc(Nc2n[nH]nc2-c2ccccc2)cc1	inactive	inactive	inactive	inactive	96% (active)		inactive	inactive	inactive	inactive	inactive	inactive		inactive	inactive	inactive	17.4% (active)	60% (active)		
COC(=O)c1c(NC(=O)CSc2ncn[nH]2)sc(C)c1C	inactive	inactive	inactive	inactive	67% (active)	inactive	inactive	inactive	inactive	inactive	inactive	inactive	inactive	inactive	inactive	inactive				
Cc1ccc(Oc2ccccc2/C=N/O)cc1	inactive	inactive	inactive	inactive	89% (active)	inactive	inactive	inactive	inactive	inactive	inactive	inactive		inactive	inactive	inactive	10.1% (active)			
COC(=O)CSc1nnc2n(-c3ccc(OC)cc3)c(=O)c3c4c(sc3n12)CCCCC4	inactive	inactive	inactive	inactive	95% (active)	inactive	inactive	inactive	inactive	inactive	inactive	inactive		inactive	inactive	inactive	23% (active)			
CCOC(=O)c1c(NC(=O)C2CCCCC2C(=O)O)sc2c1CCCCC2 (stereo not given)	inactive	inactive	inactive	inactive	80% (active)	inactive	inactive	inactive	inactive	inactive	inactive	inactive		inactive	inactive	inactive	42.6% (active)			
Cc1ccc2nc3c(c(N)c2c1)CCN3C	inactive	inactive	inactive	inactive	90% (active)		inactive	inactive		inactive	inactive	inactive		inactive	inactive	inactive	15.4% (active)	51% (active)	35.5% (active)	
O=C(C[n+]1cc(-c2ccc(Cl)c(Cl)c2)n2c1CCC2)N1c2ccccc2Sc2ccccc21	inactive	inactive	inactive	inactive	75% (active)	inactive	inactive	inactive		inactive	inactive	inactive		inactive	inactive	inactive	18.7% (active)		53.5% (active)	
COc1ccccc1N(C(=O)c1snc(C(N)=O)c1N)C(C(=O)NCc1ccccc1)c1ccc(C)o1 (stereo not given)	inactive	inactive	inactive	inactive			inactive	inactive	inactive	inactive	inactive	inactive		inactive	inactive	inactive	25.3% (active)	49% (active)		inactive
COc1ccc(C(Nc2ccccn2)c2c(NC(=O)c3ccco3)sc(C)c2C)cc1OC (stereo not given)	inactive	inactive	inactive	inactive	78% (active)		inactive	inactive	inactive	inactive	inactive	inactive	inactive	inactive	inactive	inactive		38% (active)		
COC(=O)c1cccc(Nc2c3c(nc4ccccc24)CCC3)c1	inactive	inactive	inactive	inactive	96% (active)	inactive	inactive	inactive	inactive	inactive	inactive	inactive		inactive	inactive	inactive	30.4% (active)			
Clc1ccc(CN2C3=NCCN3c3ccccc32)cc1	inactive	inactive	inactive	inactive	99% (active)		inactive	inactive	inactive	inactive	inactive	inactive		inactive	inactive	inactive	14.4% (active)	75% (active)		
